Data taken from the supplement of paper PMC10849652.
Targets with a hit are over-represented here; the source holds about 7,900 in all. About 0.6% of all pairs of compound and target were hits.

target: YLPM1 (UniProt P49750); assay: log2 fold change, soluble protein after heating vs DMSO (PISA); higher = thermal stabilisation; K562 cells, 10 uM, 30 min; active = over 0.2 and 3.5 SD of the protein, either way, in both replicates (recomputed)
Procedure, shortened: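 K562 cells at 2×10^6 cells/mL were treated with 10 μM compound for 30 min. Aliquots were heated for 3 min across 48°C-58°C, pooled, and extracted in PBS with 0.5% NP-40 at 4°C; soluble protein was the supernatant after 21,000xg for 90 min. Soluble protein was quantified by TMTpro 16plex LC-MS/MS with channel sums equalised, and reported as log2 fold change in thermal stability against DMSO controls, with values from duplicates.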

Chain of YLPM1 (P49750 whole entry, looked up): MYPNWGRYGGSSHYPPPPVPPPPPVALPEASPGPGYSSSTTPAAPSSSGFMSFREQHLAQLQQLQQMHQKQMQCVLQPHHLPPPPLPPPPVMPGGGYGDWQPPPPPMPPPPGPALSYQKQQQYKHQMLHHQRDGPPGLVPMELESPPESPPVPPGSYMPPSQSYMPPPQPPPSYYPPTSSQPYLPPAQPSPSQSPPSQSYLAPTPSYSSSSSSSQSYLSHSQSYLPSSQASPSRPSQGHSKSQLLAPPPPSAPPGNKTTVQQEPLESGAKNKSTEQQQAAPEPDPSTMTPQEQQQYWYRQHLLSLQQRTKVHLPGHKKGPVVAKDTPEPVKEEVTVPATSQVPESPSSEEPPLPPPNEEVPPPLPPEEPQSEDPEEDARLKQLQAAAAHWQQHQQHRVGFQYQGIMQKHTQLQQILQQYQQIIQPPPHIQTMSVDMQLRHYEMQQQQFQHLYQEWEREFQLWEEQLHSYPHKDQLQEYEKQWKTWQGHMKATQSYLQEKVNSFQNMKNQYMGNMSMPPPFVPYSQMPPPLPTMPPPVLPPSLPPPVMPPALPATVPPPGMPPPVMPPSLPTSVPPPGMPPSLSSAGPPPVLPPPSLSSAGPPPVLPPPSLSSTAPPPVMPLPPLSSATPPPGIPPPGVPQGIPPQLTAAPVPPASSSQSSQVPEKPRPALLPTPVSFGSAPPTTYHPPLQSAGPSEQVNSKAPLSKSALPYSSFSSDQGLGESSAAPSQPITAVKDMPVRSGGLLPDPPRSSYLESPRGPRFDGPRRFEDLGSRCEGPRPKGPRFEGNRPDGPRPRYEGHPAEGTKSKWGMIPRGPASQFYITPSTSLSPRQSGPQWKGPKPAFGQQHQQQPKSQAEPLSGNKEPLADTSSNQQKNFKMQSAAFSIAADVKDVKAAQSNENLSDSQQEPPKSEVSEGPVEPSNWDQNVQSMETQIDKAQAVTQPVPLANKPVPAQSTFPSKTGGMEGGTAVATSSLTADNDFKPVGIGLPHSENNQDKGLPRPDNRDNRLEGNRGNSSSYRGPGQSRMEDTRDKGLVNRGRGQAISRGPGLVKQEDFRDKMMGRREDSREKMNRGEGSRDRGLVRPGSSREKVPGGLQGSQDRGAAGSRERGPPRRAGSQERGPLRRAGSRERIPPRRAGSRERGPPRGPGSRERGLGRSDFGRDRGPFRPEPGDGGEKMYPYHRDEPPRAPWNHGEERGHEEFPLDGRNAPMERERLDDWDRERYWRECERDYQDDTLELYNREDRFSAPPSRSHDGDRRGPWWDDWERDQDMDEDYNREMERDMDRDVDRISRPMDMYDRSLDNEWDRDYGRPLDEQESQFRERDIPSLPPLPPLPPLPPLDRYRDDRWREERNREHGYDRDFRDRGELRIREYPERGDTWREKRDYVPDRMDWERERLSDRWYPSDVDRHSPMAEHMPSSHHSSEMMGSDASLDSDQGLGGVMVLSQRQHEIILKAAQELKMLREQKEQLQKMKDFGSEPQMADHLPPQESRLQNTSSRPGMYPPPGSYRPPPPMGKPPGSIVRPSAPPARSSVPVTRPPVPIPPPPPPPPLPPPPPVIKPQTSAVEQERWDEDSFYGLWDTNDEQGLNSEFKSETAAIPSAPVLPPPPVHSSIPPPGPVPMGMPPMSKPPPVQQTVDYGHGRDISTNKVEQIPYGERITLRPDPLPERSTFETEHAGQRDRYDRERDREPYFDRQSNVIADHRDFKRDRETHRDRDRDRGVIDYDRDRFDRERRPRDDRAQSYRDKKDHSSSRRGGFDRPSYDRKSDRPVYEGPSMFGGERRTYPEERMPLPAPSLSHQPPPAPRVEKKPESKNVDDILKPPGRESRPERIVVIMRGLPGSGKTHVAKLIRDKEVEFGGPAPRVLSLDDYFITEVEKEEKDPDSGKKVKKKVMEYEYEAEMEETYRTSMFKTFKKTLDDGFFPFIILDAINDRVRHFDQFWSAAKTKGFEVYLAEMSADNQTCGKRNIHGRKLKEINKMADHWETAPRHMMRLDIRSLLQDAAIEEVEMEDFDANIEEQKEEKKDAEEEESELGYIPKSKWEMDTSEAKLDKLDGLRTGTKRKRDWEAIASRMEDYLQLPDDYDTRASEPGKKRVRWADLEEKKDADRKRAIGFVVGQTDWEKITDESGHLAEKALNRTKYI

log2 fold change, inactive:
CN1CCN(CCOc2cc(OC3CCOCC3)c3c(Nc4c(Cl)ccc5c4OCO5)ncnc3c2)CC1 [saracatinib] 0
C[C@@H](N)c1ccc(C(=O)Nc2ccnc3[nH]ccc23)cc1 -0.037
Fc1ccc(Cl)cc1-c1nc(Nc2ccncc2)c2nccnc2n1 0.057
Cc1cc(Nc2cc(N3CCN(C)CC3)nc(Sc3ccc(NC(=O)C4CC4)cc3)n2)n[nH]1 [tozasertib] -0.051
c1cc(OCCN2CCCCC2)cc(-c2n[nH]c3ccc(-c4nnc[nH]4)cc23)c1 0
C/C(=N\NC(=O)c1cccc(S(=O)(=O)N2CCOCC2)c1)c1cc(Cl)ccc1O 0.03
O=C(Nc1cccc(Nc2ncc(Br)c(NCCc3cnc[nH]3)n2)c1)N1CCCC1 -0.083
NC1(c2ccc(-c3nc4ccn5c(=O)[nH]nc5c4cc3-c3ccccc3)cc2)CCC1 -0.046
Cc1cccc(-c2[nH]c(C(C)(C)C)nc2-c2ccc3nccnc3c2)n1 0.043
CC(C)N(C[C@H]1O[C@@H](n2cnc3c(N)ncnc32)[C@H](O)[C@@H]1O)[C@H]1C[C@@H](CCc2nc3cc(C(C)(C)C)ccc3[nH]2)C1 [pinometostat] 0.003
COc1cc2nc(-c3cc(F)ccc3O)nc(N[C@@H]3CNC[C@H]3C(C)(C)O)c2cc1OC 0.1
CNC(=O)c1ccccc1Nc1nc(Nc2ccc(N3CCOCC3)cc2OC)ncc1Cl -0.006
O=C(Nc1nc2ccccc2n1CCN1CCOCC1)c1cccc([N+](=O)[O-])c1 [IRAK-1-4 Inhibitor I] -0.06
C[C@@H](Oc1cc(-c2cnn(C3CCNCC3)c2)cnc1N)c1c(Cl)ccc(F)c1Cl [crizotinib] -0.08
COc1cc(Nc2ncc3c(n2)-c2ccc(Cl)cc2C(c2c(F)cccc2OC)=NC3)ccc1C(=O)O [alisertib] 0.017
CN1CC[C@H](c2c(O)cc(O)c3c(=O)cc(-c4ccccc4Cl)oc23)[C@H](O)C1 [alvocidib] 0
CN1CCc2c(c3ccccc3n2Cc2ccc(C(=O)NO)cc2)C1 [Tubastatin A] 0.039
O=C1c2ccccc2-c2n[nH]c3cccc1c23 0.02
CNCc1ccc(-c2[nH]c3cc(F)cc4c3c2CCNC4=O)cc1 [rucaparib] -0.07
COc1cccc2cc(-c3nc([C@H]4CC[C@H](C(=O)O)CC4)n4ncnc(N)c34)[nH]c12 0.053
Cc1ccc2c(=O)c3ccccc3n(CCCN)c2c1C 0.023
O=C1NC(=O)C(c2cnc3ccccn23)=C1c1cn2c3c(cc(F)cc13)CN(C(=O)N1CCCCC1)CC2 0.026
COc1ccc(Cn2ccc3ccc(C(=O)NO)cc32)cc1 0.018
CN(C)CC(=O)Nc1ccc2[nH]c(=O)c3ccccc3c2c1 -0.037
COc1cc(C(=O)O)ccc1NC(=O)[C@@H]1N[C@@H](CC(C)(C)C)[C@](C#N)(c2ccc(Cl)cc2F)[C@H]1c1cccc(Cl)c1F [idasanutlin] -0.026
O=C1NC(=NCc2cccs2)S/C1=C\c1ccc2ncccc2c1 0.057
NC(=O)c1cnc(N[C@@H]2CCCC[C@@H]2N)nc1Nc1cccc(-n2nccn2)c1 -0.034
Cc1ccc(-n2nc(C(C)(C)C)cc2NC(=O)Nc2ccc(OCCN3CCOCC3)c3ccccc23)cc1 [doramapimod] 0
NC1(Cc2ccc(Cl)cc2)CCN(c2ncnc3[nH]ccc23)CC1 0.102
CC(=O)c1cnc2ccc(-c3cc(Cl)c(O)c(Cl)c3)nc2c1N[C@H]1CC[C@H](CN(C)C)CC1 -0.093
